Source: PubChem BioAssay (EPA / NIEHS)
Records with an inconclusive call do not appear. More than one record can exist for a structure, and the calls need not agree. Activity calls are given as the source filed them. How the source made its calls, unless noted: active means hit-call score of the fitted dose curve at least 0.9, where 1 is the maximum; inconclusive means response in the unintended direction; inactive means score below 0.9.

How the values were obtained:
[1] = ATG_AP_2_CIS: Attagene CIS-FACTORIAL HepG2 Assay for human Activator Protein 2 (AP-2) (AID 2282932; active means hit-call score of the fitted dose curve at least 0.9, where 1 is the maximum; inactive means score below 0.9); details: HepG2 AP-2 cis-reporter, Attagene transcription factor profiling; actives raise or lower the signal
How it was run: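 Multiplexed mRNA reporter assay in HepG2: cis-regulated units report endogenous factor activity after 24 h treatment. Fluorescence from capillary electrophoresis of RT-PCR products gives the signal, with DMSO as baseline.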

[2] = molecular target: Hepatocyte nuclear factor 3-beta (Homo sapiens) (UniProt Q9Y261); experiment: ATG_FoxA2_CIS: Attagene CIS-FACTORIAL HepG2 Assay for human Forkhead box A2 (FOXA2) (AID 2282942; active means hit-call score of the fitted dose curve at least 0.9, where 1 is the maximum; inactive means score below 0.9); details: HepG2 cis-reporter transcription factor activity, 24 h; actives raise or lower the signal
Sequence of Hepatocyte nuclear factor 3-beta (Homo sapiens) (Q9Y261 whole entry, looked up): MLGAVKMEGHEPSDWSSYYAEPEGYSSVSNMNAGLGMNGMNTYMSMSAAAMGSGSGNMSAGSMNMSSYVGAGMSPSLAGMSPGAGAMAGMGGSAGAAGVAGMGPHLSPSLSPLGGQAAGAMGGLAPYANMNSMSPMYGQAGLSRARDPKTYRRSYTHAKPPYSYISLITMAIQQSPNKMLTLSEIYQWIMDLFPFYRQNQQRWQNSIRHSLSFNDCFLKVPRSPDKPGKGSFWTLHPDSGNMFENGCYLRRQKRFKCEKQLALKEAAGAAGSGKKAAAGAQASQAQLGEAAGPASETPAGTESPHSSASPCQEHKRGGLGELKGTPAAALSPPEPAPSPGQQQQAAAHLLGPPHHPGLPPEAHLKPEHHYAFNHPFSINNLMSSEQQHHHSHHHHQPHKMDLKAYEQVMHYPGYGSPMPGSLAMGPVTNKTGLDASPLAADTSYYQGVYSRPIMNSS
How it was run: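 Transient MRTU transfection of HepG2 liver cells; 24 h treatment; total RNA → oligo(dT) RT → PCR → FAM primer extension → HpaI cut → CE. Bidirectional fit vs DMSO.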

[3] = ATG_M_32_CIS: Attagene CIS-FACTORIAL HepG2 Assay for M32 Transcription Factor (Internal Marker) (AID 2282949; active means hit-call score of the fitted dose curve at least 0.9, where 1 is the maximum; inactive means score below 0.9;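 further: background control marker of the multiplexed CIS panel rather than a real target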); details: HepG2 Attagene cis-factorial M32 reporter, mRNA; actives raise or lower the signal
How it was run: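 Following 24 h chemical exposure of HepG2 cells transiently expressing cis-promoter reporter constructs, reporter transcript levels were determined by RT-PCR with fluorescent labelling and capillary electrophoresis, then fitted bidirectionally against DMSO.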

[4] = ATG_PPRE_CIS: Attagene CIS-FACTORIAL HepG2 Assay for human Peroxisome Proliferator-activated Response Element (PPRE) (AID 2282958; active means hit-call score of the fitted dose curve at least 0.9, where 1 is the maximum; inactive means score below 0.9); details: HepG2 PPRE cis-element reporter, Attagene transcription factor profiling; actives raise or lower the signal
How it was run: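 HepG2, transient MRTU transfection (cis promoter elements, endogenous TFs). 24 h dosing. RNA → oligo(dT) RT → PCR → 6-FAM primer extension → HpaI digest → CE. Bidirectional fit vs DMSO.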

[5] = ATG_GAL4_TRANS: Attagene TRANS-FACTORIAL HepG2 Assay for GAL4 (Internal Marker) (AID 2282976); details: HepG2 Attagene TRANS GAL4 internal marker reporter
How it was run: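 In transfected human HepG2 liver cells dosed 24 h, GAL4 reporter mRNA serves as a baseline marker. Detection by RT-PCR with fluorescent capillary electrophoresis, activity fitted upward relative to DMSO.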

[6] = ATG_NF_kB_CIS: Attagene CIS-FACTORIAL HepG2 Assay for human Nuclear Factor Kappa B (NF-kB) (AID 2282991; active means hit-call score of the fitted dose curve at least 0.9, where 1 is the maximum; inactive means score below 0.9); details: HepG2 Attagene cis-factorial NF-kB reporter mRNA; actives raise or lower the signal
How it was run: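 Transient MRTU transfection of human HepG2 liver cells → 24 h chemical exposure → total RNA, oligo(dT) RT → PCR, 6-FAM primer extension, HpaI digest 2 h 37 C → CE fragment analysis. Bidirectional fitting, DMSO negative control.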

[7] = molecular target: Cellular tumor antigen p53 (Homo sapiens) (UniProt P04637); experiment: ATG_p53_CIS: Attagene CIS-FACTORIAL HepG2 Assay for human p53 Transcription Factor (AID 2282994; active means hit-call score of the fitted dose curve at least 0.9, where 1 is the maximum; inactive means score below 0.9); details: HepG2 p53 cis-element reporter, Attagene mRNA; actives raise or lower the signal
Sequence of Cellular tumor antigen p53 (Homo sapiens) (P04637 whole entry, looked up): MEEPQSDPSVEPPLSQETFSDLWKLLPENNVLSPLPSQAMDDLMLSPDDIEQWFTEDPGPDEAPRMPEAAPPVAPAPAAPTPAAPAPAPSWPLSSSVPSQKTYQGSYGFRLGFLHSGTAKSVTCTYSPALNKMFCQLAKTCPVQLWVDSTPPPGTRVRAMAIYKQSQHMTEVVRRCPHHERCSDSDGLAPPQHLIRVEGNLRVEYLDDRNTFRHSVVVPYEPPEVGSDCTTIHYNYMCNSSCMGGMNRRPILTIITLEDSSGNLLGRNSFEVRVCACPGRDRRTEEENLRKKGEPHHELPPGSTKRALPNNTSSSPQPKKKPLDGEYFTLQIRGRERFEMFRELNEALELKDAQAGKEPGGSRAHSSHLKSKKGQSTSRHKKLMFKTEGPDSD
How it was run: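 Multiplexed reporter mRNA assay in human HepG2 liver cells; cis-regulated units report endogenous factor activity. Values come from bidirectional curve fitting against DMSO negative control after 24 h treatment.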

[8] = molecular target: Peroxisome proliferator-activated receptor gamma (Homo sapiens) (UniProt P37231); experiment: ATG_PPARg_TRANS: Attagene TRANS-FACTORIAL HepG2 Assay for human Peroxisome Proliferator-activated Receptor-gamma (PPARg) (AID 2283007)
Sequence of Peroxisome proliferator-activated receptor gamma (Homo sapiens) (P37231 whole entry, looked up, the tested form may be a part): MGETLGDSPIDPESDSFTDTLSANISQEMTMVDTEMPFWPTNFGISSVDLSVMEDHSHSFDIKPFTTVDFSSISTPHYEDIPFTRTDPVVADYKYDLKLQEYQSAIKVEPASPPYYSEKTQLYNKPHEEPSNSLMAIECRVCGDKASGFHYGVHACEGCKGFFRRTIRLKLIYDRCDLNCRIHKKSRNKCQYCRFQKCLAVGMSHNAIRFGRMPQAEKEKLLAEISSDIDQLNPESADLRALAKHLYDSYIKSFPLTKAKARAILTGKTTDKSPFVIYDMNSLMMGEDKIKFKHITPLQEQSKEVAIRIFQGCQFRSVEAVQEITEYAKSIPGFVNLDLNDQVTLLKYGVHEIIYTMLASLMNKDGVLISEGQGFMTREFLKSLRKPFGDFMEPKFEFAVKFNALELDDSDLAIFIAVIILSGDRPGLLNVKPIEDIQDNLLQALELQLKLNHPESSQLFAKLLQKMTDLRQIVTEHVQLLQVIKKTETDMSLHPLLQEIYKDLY
How it was run: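 Transient transfection of HepG2 with GAL4-UAS-driven reporter units; chemical dosing 24 h; total RNA → oligo(dT) RT → PCR with reporter primers → 6-FAM primer extension → HpaI digest 2 h 37 C → capillary electrophoresis. Positive direction vs DMSO.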

[9] = molecular target: Nuclear receptor subfamily 1 group I member 2 (Homo sapiens) (UniProt O75469); experiment: ATG_PXR_TRANS: Attagene TRANS-FACTORIAL HepG2 Assay for human Pregnane X Receptor (PXR) (AID 2283008)
Sequence of Nuclear receptor subfamily 1 group I member 2 (Homo sapiens) (O75469 whole entry, looked up, the tested form may be a part): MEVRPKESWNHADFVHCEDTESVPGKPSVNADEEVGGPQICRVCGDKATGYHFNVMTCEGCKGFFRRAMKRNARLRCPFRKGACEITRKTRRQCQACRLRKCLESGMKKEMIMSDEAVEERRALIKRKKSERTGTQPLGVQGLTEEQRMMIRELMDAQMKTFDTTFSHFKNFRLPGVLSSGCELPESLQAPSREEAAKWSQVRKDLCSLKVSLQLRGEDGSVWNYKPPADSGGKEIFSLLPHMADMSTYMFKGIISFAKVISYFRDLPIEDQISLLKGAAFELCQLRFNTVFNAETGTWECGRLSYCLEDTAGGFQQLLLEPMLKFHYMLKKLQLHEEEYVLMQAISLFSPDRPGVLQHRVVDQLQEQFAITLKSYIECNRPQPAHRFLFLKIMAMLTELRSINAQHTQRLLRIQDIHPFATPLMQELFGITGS
How it was run: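 Measures mRNA induction of a GAL4-UAS-driven reporter in human HepG2 cells transiently expressing PXR fused to Gal4, following 24 h treatment. DMSO served as negative control and baseline.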

[10] = ATG_XTT_Cytotoxicity: Cytotoxicity Assessment in the Attagene TRANS-FACTORIAL HepG2 Assay (AID 2283584)
How it was run: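 Viability endpoint from XTT after 24 h chemical exposure of reporter-transfected human HepG2 liver cells; signal loss fitted relative to DMSO negative control.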

[11] = molecular target: Cellular tumor antigen p53 (Homo sapiens) (UniProt P04637); experiment: TOX21_p53_BLA_p2_ratio: Tox21 HCT-116 p53 Agonism Beta-lactamase Assay, Ratio, Phase 2 (AID 2283592)
How it was run: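 Gain-of-signal p53 agonism was scored from the beta-lactamase FRET ratio (460/530 nm, 405 nm excitation) in HCT116 cells treated 16 h at 37C, 5% CO2, with DMSO serving as negative control and baseline.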

[12] = molecular target: Cellular tumor antigen p53 (Homo sapiens) (UniProt P04637); experiment: TOX21_p53_BLA_p5_ratio: Tox21 HCT-116 p53 Agonism Beta-lactamase Assay, Ratio, Phase 5 (AID 2283599)
How it was run: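 HCT-116 p53-bla cells (4000/well) plated 5 h, dosed with compound (217-fold DMSO dilution) for 16 h at 37 C; CCF4-AM substrate 2 h at room temperature. Activity is the 460/530 nm emission ratio (405 nm excitation), fitted in gain-of-signal direction versus DMSO.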

[13] = ACEA_ER_AUC_viability: ACEA Biosciences xCELLigence Real-Time Cell Analysis on Estrogen Receptor Agonism for Viability (AID 2283782);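 further: continuous compound exposure with impedance area under curve over 80 h; hit means loss of impedance signal meaning reduced cell growth or viability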
How it was run: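 T47D cells preconditioned in phenol red-free RPMI with charcoal-stripped FBS, then dosed with 8-point 1:4 series from 100 uM (up to 0.5% DMSO). Impedance monitored up to ~80 h; area-under-curve loss versus DMSO taken as viability.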

[14] = CCTE_Harrill_HTTr_Apoptosis_MCF7: CCTE's 6-hour Apoptosis Assessment for the High-Throughput Transcriptomics (HTTr) Platform, in MCF-7 cells cultured in DMEM + 10% fetal bovine serum, Harrill Lab (AID 2284011; active means hit-call score of the fitted dose curve at least 0.9, where 1 is the maximum; inactive means score below 0.9)
How it was run: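 High-content imaging of CellEvent Caspase 3/7 Green signal follows a six-hour exposure, with eight concentrations per chemical. MCF-7 cells grown in DMEM plus 10% fetal bovine serum; activity fitted in both directions against DMSO.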

[15] = ATG_PBREM_CIS: Attagene CIS-FACTORIAL HepG2 Assay for human Phenobarbital-responsive Enhancer Module (PBREM) (AID 2282955; active means hit-call score of the fitted dose curve at least 0.9, where 1 is the maximum; inactive means score below 0.9); details: HepG2 PBREM cis-reporter, Attagene multiplexed transcription; actives raise or lower the signal
How it was run: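 Endogenous transcription factors in human liver HepG2 cells drive a PBREM cis-element reporter, whose transcript level after 24 h treatment is quantified by RT-PCR with capillary electrophoresis; activity fitted in both directions against DMSO.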

[16] = molecular target: Oxysterols receptor LXR-beta (Homo sapiens) (UniProt P55055); experiment: ATG_LXRb_TRANS: Attagene TRANS-FACTORIAL HepG2 Assay for human Liver X Receptor beta (LXRb) (AID 2282981); details: HepG2 Attagene TRANS GAL4-LXRb reporter, mRNA
Sequence of Oxysterols receptor LXR-beta (Homo sapiens) (P55055 whole entry, looked up, the tested form may be a part): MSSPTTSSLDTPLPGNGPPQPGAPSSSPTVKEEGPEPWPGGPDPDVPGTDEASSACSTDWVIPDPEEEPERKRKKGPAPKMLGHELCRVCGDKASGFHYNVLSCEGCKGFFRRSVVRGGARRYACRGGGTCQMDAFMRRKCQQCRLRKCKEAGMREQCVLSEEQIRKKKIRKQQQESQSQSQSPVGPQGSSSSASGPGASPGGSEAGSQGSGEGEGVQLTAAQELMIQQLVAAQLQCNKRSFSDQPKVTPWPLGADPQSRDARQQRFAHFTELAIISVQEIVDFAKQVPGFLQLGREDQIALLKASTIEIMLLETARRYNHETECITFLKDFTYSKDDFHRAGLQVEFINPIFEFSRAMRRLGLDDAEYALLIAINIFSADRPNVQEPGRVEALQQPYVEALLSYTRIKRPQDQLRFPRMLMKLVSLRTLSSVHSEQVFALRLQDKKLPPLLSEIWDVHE
How it was run: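 Gain-of-signal mRNA reporter endpoint, DMSO as negative control. Transiently transfected HepG2 cells carrying the NR-Gal4 chimera and GAL4-UAS reporter units were treated 24 h; transcripts quantified by RT-PCR and capillary electrophoresis fluorescence.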

[17] = ATG_NRF2_ARE_CIS: Attagene CIS-FACTORIAL HepG2 Assay for human Nuclear Factor Erythroid 2 Related Factor 2 (NFR2) response to Antioxidant Response Elements (ARE) (AID 2282992; active means hit-call score of the fitted dose curve at least 0.9, where 1 is the maximum; inactive means score below 0.9;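 on AC50: reporter mRNA level measured by RT-PCR and capillary electrophoresis fluorescence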); details: HepG2 Attagene ARE/NRF2 reporter, transcription factor activity; actives raise or lower the signal
How it was run: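 Multiplexed reporter mRNA profiling in HepG2 after a 24 h chemical exposure. Curves fitted in both directions relative to DMSO negative control.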

[18] = molecular target: human Peroxisome Proliferator-activated Receptor alpha (PPARa), PPARA (gene 5465) (UniProt Q07869); experiment: ATG_PPARa_TRANS: Attagene TRANS-FACTORIAL HepG2 Assay for human Peroxisome Proliferator-activated Receptor alpha (PPARa) (AID 2283001);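 on AC50: potency for gain of reporter signal over DMSO so agonist or activator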
Sequence of human Peroxisome Proliferator-activated Receptor alpha (PPARa), PPARA (gene 5465) (Q07869 whole entry, looked up, the tested form may be a part): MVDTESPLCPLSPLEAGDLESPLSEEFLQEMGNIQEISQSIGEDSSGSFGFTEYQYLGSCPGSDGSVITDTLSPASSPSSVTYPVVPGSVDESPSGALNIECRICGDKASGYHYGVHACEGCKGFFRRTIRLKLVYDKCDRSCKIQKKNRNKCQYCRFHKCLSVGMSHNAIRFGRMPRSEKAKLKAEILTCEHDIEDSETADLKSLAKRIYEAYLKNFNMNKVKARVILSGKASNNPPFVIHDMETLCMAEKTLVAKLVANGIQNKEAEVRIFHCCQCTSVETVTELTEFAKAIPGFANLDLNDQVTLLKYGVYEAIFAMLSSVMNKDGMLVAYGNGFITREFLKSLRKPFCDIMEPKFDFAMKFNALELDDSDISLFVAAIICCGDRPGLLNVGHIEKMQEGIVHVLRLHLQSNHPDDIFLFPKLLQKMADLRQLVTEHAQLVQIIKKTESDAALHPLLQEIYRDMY
How it was run: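 Measures transcriptional activity of an exogenous chimeric PPARa-Gal4 protein in transiently transfected HepG2 cells after 24 h dosing. Reporter mRNA quantified via RT-PCR and capillary electrophoresis; DMSO served as negative control.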

[19] = molecular target: Retinoic acid receptor RXR-alpha (Homo sapiens) (UniProt P19793); experiment: ATG_RXRa_TRANS: Attagene TRANS-FACTORIAL HepG2 Assay for human Retinoid X Receptor alpha (RXRa) (AID 2283012)
Sequence of Retinoic acid receptor RXR-alpha (Homo sapiens) (P19793 whole entry, looked up, the tested form may be a part): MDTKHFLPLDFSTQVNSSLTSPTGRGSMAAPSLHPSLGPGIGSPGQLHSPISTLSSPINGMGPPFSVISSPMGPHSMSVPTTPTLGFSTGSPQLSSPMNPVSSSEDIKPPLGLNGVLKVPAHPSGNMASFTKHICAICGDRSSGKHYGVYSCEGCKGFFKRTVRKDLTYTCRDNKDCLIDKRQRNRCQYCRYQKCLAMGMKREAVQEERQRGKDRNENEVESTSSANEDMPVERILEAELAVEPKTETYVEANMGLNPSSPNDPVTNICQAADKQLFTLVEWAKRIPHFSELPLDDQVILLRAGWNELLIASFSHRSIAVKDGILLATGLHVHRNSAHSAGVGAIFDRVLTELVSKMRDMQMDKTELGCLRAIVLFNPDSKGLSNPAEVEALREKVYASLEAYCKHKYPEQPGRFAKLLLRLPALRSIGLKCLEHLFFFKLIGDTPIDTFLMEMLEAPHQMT
How it was run: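 Cells (HepG2) carried transiently transfected GAL4-responsive reporter units. Following a 24 h chemical incubation, reporter mRNA induction was read via RT-PCR fragment analysis; DMSO served as negative control and baseline.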

[20] = molecular target: human Fibroblast Growth Factor Receptor 1 (FGFR1), FGFR1 (gene 2260) (UniProt P11362); experiment: NVS_ENZ_hFGFR1: NovaScreen (NVS) Enzymatic Assay for human Fibroblast Growth Factor Receptor 1 (FGFR1) (AID 2283159);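 on AC50: hits lower the signal so potencies describe inhibitors of the kinase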
Sequence of human Fibroblast Growth Factor Receptor 1 (FGFR1), FGFR1 (gene 2260) (P11362 whole entry, looked up): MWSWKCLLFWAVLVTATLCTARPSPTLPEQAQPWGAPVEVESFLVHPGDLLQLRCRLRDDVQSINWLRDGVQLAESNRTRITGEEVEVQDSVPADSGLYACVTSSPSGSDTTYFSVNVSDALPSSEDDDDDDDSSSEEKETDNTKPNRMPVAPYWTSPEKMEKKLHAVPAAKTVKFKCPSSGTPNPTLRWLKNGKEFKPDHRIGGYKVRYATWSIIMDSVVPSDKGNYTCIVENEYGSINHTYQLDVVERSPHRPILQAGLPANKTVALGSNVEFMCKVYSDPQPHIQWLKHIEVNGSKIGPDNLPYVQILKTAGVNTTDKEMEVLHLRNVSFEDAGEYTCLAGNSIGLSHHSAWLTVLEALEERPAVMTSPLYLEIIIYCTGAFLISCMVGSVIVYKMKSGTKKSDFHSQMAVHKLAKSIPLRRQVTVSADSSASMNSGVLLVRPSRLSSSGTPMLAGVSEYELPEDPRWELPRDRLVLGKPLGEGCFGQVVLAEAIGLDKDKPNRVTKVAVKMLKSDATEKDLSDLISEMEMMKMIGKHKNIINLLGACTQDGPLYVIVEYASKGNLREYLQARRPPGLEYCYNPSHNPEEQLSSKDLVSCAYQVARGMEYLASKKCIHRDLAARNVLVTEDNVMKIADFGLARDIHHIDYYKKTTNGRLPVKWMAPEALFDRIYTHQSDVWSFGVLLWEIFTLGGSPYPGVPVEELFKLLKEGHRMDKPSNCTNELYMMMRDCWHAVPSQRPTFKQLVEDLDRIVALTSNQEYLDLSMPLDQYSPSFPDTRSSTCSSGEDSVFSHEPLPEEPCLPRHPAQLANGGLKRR
How it was run: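 Cell-free recombinant kinase with fluorescent substrate, product separated by electrophoretic mobility shift; read 1 hour after dosing, loss of signal relative to DMSO. Initial screen in duplicate at 25 uM, actives followed in concentration series.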

Measured: AC50

CC1(C)[C@H](C(=O)O[C@H](C#N)c2cccc(Oc3ccccc3)c2)[C@@H]1C=C(Br)Br
inactive: [1] | [2] | [3] | [4] | [5] | [6] | [7] | [10] | [11] | [12] | [14]
active: [8] 2.94 µM | [9] 0.166 µM | [12] 82.2 µM | [13] 72.7 µM

CN(N=O)c1ccccc1
inactive: [1] | [3] | [15] | [4] | [16] | [6] | [17] | [18] | [8] | [9]

C[N+](C)(C)CC(=O)[O-]
inactive: [1] | [3] | [4] | [18] | [19] | [10] | [14]

CCOC(=O)COc1ccc(Cl)cc1Cl
not listed: [4] | [8] | [13] | [16] | [18] | [19] | [20]
inactive: all other assays above

CCOC(=O)N(C)N=O
not listed: [1] | [2] | [9] | [10] | [13] | [15] | [20]
inactive: all other assays above

S=c1[nH]c2ccccc2[nH]1
not listed: [4] | [6] | [11] | [12] | [14] | [16] | [19] | [20]
inactive: all other assays above

O=C(NC(=O)c1c(F)cccc1F)Nc1ccc(Oc2ccc(C(F)(F)F)cc2Cl)cc1F
active: [8] 3.59 µM
not listed: [1] | [5] | [13] | [17] | [20]
inactive: all other assays above

CC(=O)C=Cc1ccccc1
active: [6] 163 µM | [17] 56.5 µM | [18] 100 µM | [8] 27 µM | [9] 35.9 µM
not listed: [1] | [3] | [7] | [11] | [12] | [20]
inactive: all other assays above

O=C(O)CCl
inactive: [3] | [18] | [8] | [19] | [10] | [13]

COCC(=O)N(c1c(C)cccc1C)N1CCOC1=O
inactive: [2] | [3] | [15] | [5] | [6] | [7] | [19] | [11] | [12]
active: [9] 27.4 µM

c1ccc(Nc2ccc3ccccc3c2)cc1
inactive: [1] | [15] | [16] | [6] | [7] | [18] | [19] | [11] | [12]
active: [4] 39.8 µM | [17] 37 µM | [8] 18 µM | [9] 7.59 µM | [11] 74.9 µM | [13] 87.1 µM

CCCCCCCCCC(=O)O
inactive: [20]

CC(C)(c1ccc(O)cc1)c1ccc(O)cc1
inactive: [20]

CCN(CC)CCOc1ccc(C(=C(Cl)c2ccccc2)c2ccccc2)cc1
active: [20] 27.1 µM

CSc1ccc(Oc2ccc(S(N)(=O)=O)cc2CN(C)C)cc1C
inactive: [20]

Cc1nc(-c2ccc3c(c2)CCN(CCC2CCC(NC(=O)/C=C/c4ccc(F)cc4)CC2)CC3)no1 (stereo not drawn)
active: [20] 5.82 µM

CCCCCCCCCCCCCC[P+](CCCC)(CCCC)CCCC
active: [20] 5.1 µM

Cc1cc(NC(=O)C(=O)O)cc(C)c1Oc1ccc(O)c2c1CCC2
inactive: [20]

CCCCCCCCCCCCCCCCOS(=O)(=O)O
active: [20] 1.41 µM

O=C(c1ccc(O)cc1O)c1ccc(O)cc1O
active: [20] 25 µM

NC(=NCCCCCCN=C(N)/N=C(\N)Nc1ccc(Cl)cc1)/N=C(\N)Nc1ccc(Cl)cc1
active: [20] 11.8 µM

O=C(O)Cn1c(=O)n(Cc2ccc(Br)cc2F)c(=O)c2ccc(Cl)cc21
inactive: [20]

CCCCCCCCCCCCc1ccccc1S(=O)(=O)O
active: [20] 9.42 µM

COCC(C)OCC(C)OCC(C)O (stereo not drawn)
inactive: [20]
